Source: PubChem BioAssay (NCATS)
Inconclusive results are not listed. Where a call stands in place of a potency, no number is given. The source made the active and inactive calls. Unless noted, the call rests on the fitted dose curve; in most records, active means well fitted curve in the direction sought with a large enough effect; inconclusive means small, poorly fitted or top-dose-only effect, or another doubt; inactive means no such curve, though single readings can be large; an effect the other way counts as inactive or inconclusive.

Assays:
[1] = qHTS profiling for inhibitors of Plasmodium falciparum (3D7) proliferation (AID 743322);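 further: infected erythrocytes exposed to compound for 72 h before lysis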; details: P. falciparum 3D7 proliferation; at 28.7 µM (top of the series) unless noted
In short: (§1)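 Erythrocytes infected with P. falciparum (0.3% parasitemia, 2.5% hematocrit) incubated with compounds 72 h at 37 C, 5% CO2. Lysis with saponin/Triton buffer containing SYBR Green I, overnight at room temperature in the dark; DNA fluorescence (485/535 nm) normalised to 0.29 uM artemisinin and DMSO.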

[2] = qHTS profiling for inhibitors of Plasmodium falciparum (DD2) proliferation (AID 743323; call rule not given here); details: lower = more inhibition; at 28.7 µM (top of the series) unless noted
In short: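 Parasite proliferation measured via DNA-dye fluorescence, as uninfected erythrocytes lack DNA. Cultures at 0.3% parasitemia and 2.5% hematocrit incubated 72 h with compound; signal scaled between vehicle and 0.29 uM artemisinin wells.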

[3] = qHTS profiling for inhibitors of Plasmodium falciparum (HB3) proliferation (AID 743324); details: Plasmodium falciparum HB3 blood-stage proliferation; at 28.7 µM (top of the series) unless noted
In short: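 P. falciparum HB3 grown in erythrocytes (0.3% parasitemia, 2.5% hematocrit final) with compound for 72 h at 37 C, 5% CO2. Parasite DNA detected by SYBR Green after saponin/triton lysis overnight; normalized to 0.29 uM artemisinin and DMSO.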

[4] = qHTS profiling of the MIPE4 collection as inhibitors of Plasmodium falciparum (3D7) proliferation (AID 743344; call rule not given here); details: P. falciparum 3D7 in erythrocytes, SYBR Green DNA fluorescence, 72 h; at 28.5 µM (top of the series) unless noted
In short: as §1

[5] = qHTS profiling of the MIPE4 collection as inhibitors of Plasmodium falciparum (DD2) proliferation (AID 743345; call rule not given here); details: P. falciparum Dd2 in erythrocytes, SYBR Green DNA, 72 h; at 28.5 µM (top of the series) unless noted
In short: as §1

[6] = qHTS profiling of the MIPE4 collection as inhibitors of Plasmodium falciparum (DD2) proliferation (Rep 2) (AID 743346; call rule not given here); details: P. falciparum Dd2 in erythrocytes, SYBR Green DNA, 72 h; at 28.5 µM (top of the series) unless noted
In short: as §1

[7] = qHTS profiling of the MIPE4 collection as inhibitors of Plasmodium falciparum (HB3) proliferation (AID 743347; call rule not given here); details: P. falciparum HB3 in erythrocytes, SYBR Green DNA, 72 h; at 28.5 µM (top of the series) unless noted
In short: as §1

[8] = qHTS assay to identify small molecule inhibitors of chordoma cells - UCH-1 (AID 1259355); further: nearly all actives have a fitted effect of over 55% in size
In short: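 Cells (800/well) were seeded and left overnight at 37 C, 5% CO2, then treated with drugs at 15 concentrations plus a combination mix of auranofin, camptothecin, doxorubicin, rubitecan and topotecan. Viability after 48hr was read by CellTiter-Glo luminescence.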

[9] = qHTS assay to identify small molecule inhibitors of chordoma cells - UCH-2 (AID 1259356)
[10] = qHTS assay for cell viability of the p53RE-bla HCT-116 cell line (AID 743292); further: nearly all actives have a fitted effect of over 55% in size
In short: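 Viability of compound-treated p53RE-bla HCT-116 cells is taken from ATP-dependent luciferase luminescence. Treatment lasts 16 h at 37 C after a 5 h settling period; detection follows 30 min at room temperature.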

C[C@@H]1CCC2[C@@H](C)[C@@H](O)O[C@@H]3O[C@@]4(C)CC[C@@H]1[C@@]23OO4 (some centres not stated)
remaining parasite growth % (stronger effect = lower value) [1]: -0.537%
activity, percent of control [2]: -0.207%
remaining proliferation (% of control), lower = more inhibition [3]: -0.144%
parasite growth, % of DMSO control [4]: 5.03%
parasite growth remaining, % of DMSO control (lower = more inhibition) [5]: 6.44%
parasite growth, % of control (lower = inhibition) [6]: 10.6%
growth, % of control [7]: 6.11%
Potency [8]: inactive
Potency [9]: inactive

Cc1c(C)c2c(c(C)c1O)CC[C@@](C)(CCC[C@H](C)CCC[C@H](C)CCCC(C)C)O2
Potency [9]: inactive

O=C(O)C[C@H](O)C[C@H](O)/C=C/c1c(C2CC2)nc2ccccc2c1-c1ccc(F)cc1
Potency [9]: inactive

CCOC(C)=O
outcome [10]: inactive
Potency [8]: inactive

O=S(=O)(O)c1ccc2c(N=Nc3ccc(S(=O)(=O)O)c4ccccc34)c(O)c(S(=O)(=O)O)cc2c1
Potency [9]: inactive

OCCO[C@@H]1[C@@H](O)[C@H](O)[C@@H](CO)O[C@@H]1O
Potency [9]: inactive

CCOC(=O)C1=C(C)NC(C)=C(C(=O)OCC)C1c1ccccc1C=CC(=O)OC(C)(C)C
parasite growth, % of DMSO control [4]: 6.3%
parasite growth remaining, % of DMSO control (lower = more inhibition) [5]: 7.86%
parasite growth, % of control (lower = inhibition) [6]: 19.9%
growth, % of control [7]: 11.8%
Potency [8]: inactive
Potency [9]: inactive

O=C(O)c1cc(=O)c2c3nc4ccccc4oc-3cc(=O)c2[nH]1
Potency [9]: inactive

O=C(O)CN(CCN(CC(=O)O)CC(=O)O)CC(=O)O
outcome [10]: inactive
Potency [8]: inactive

CC(=O)OCC(=O)[C@@]1(O)CC[C@H]2[C@@H]3C[C@H](C)C4=CC(=O)C=C[C@]4(C)[C@H]3[C@@H](O)C[C@@]21C
Potency [9]: inactive

CC(C)NCC1CCc2cc(CO)c([N+](=O)[O-])cc2N1 (configuration not stated)
Potency [9]: inactive

C=C(NC(=O)C(=C)NC(=O)c1csc(C2=N[C@@H]3c4csc(n4)[C@H]4NC(=O)c5csc(n5)[C@H]([C@](C)(O)[C@@H](C)O)NC(=O)[C@H]5CSC(=N5)C(=CC)NC(=O)C([C@@H](C)O)NC(=O)c5csc(n5)[C@]3(CC2)NC(=O)[C@H](C)NC(=O)C(=C)NC(=O)[C@H](C)NC(=O)C([C@@H](C)CC)NC2C=Cc3c([C@H](C)O)cc(nc3C2O)C(=O)O[C@@H]4C)n1)C(N)=O (some centres not stated)
Potency [9]: inactive
